Source: ChEMBL document CHEMBL3988442, “University of Dundee, Small-Polar-MMV Screening Library” (2021)
Screen size: about 48,000 compounds; about 13,000 (27%) showed an effect of 50% or more. The list shows a part of the results.

The compounds below were run on Wolbachia pipientis (assay: Anti-Wolbachia Cell-Based Screen). Conditions: 5 µM.
Assay type: functional
Set-up: scale not given: in the data most compounds retested in dose-response had high values
With `CN1CCOC(CNCc2cccc(OCc3ccccn3)c2)C1` (stereo unspecified) the “Percent Effect” value was -19.83%.
For `Cc1cc(S(C)(=O)=O)c(C)c(S(=O)(=O)NC2CCCC2)c1`, the “Percent Effect” value was 3.251%.
For `CN(c1ccc2ccccc2c1)S(=O)(=O)c1cc(C(=O)O)cs1`, the “Percent Effect” value was 28.59%.
With `CC(=O)N[C@H]1CN(CC(=O)NCc2ccccc2C)C[C@@H]1C(C)C` the “Percent Effect” value was -0.9175%.
For `Cc1cc(=O)[nH]c(NCCNC(=O)C(c2ccc(F)cc2)N(C)C)n1` (stereo unspecified), the “Percent Effect” value was 1.725%.
In the case of `CN(C)CC(=O)N1Cc2cc(N(C)C)ccc2C1c1cnco1` (stereo unspecified), the “Percent Effect” value is reported as -12.83%.
`Cc1oc(C(C)C)cc1C(=O)N1C[C@H]2CC[C@@H]1CN(S(=O)(=O)N(C)C)C2` was tested, and the “Percent Effect” value was 1.683%.
For `O=C1CCC2(CCN(Cc3ccoc3)CC2)N1OCc1ccccc1F`, the “Percent Effect” value was -6.682%.
In the case of `CC(=O)N1CCN(c2cc(CCN)nc(C3CC3)n2)CC1.Cl`, the “Percent Effect” value is reported as 89.11%.
For `CNC(=O)[C@@H]1CN(C(=O)COC)C[C@H]1c1ccnc(N2CCCC2)n1`, the “Percent Effect” value was 103.6%.
With `CCOc1ccc([C@@H]2N[C@H](c3nccs3)Cc3ccsc32)cc1OC` the “Percent Effect” value was 113.5%.
`CC(NC(=O)NCc1ccccc1Cl)c1ccccn1` (stereo unspecified) was tested, and the “Percent Effect” value was 111.7%.
`COc1ccc(F)c(CN2CCCC3(CCN(S(C)(=O)=O)C3)C2)c1` (stereo unspecified) was tested, and the “Percent Effect” value was -4.467%.
In the case of `COc1cc(C)nc(N2CCN(C(C)c3nc(C)no3)CC2)n1` (stereo unspecified), the “Percent Effect” value is reported as -6.748%.
`NC(=O)N1C[C@H](NC(=O)c2cscn2)[C@@H]2OCCC[C@@H]21` was tested, and the “Percent Effect” value was 101.9%.
`CN1CC(C(=O)NCc2ccc(Br)cc2F)CC1=O` (stereo unspecified) was tested, and the “Percent Effect” value was 97.3%.
For `O=C(Cc1ccccn1)N1C[C@@H](Oc2cccnc2)[C@H]2OCCC[C@H]21`, the “Percent Effect” value was 93.72%.
`N#Cc1cccc(N2CCOCC3(CCCN(C(=O)NC4CC4)C3)C2)c1` (stereo unspecified) was tested, and the “Percent Effect” value was 10.86%.
For `CN(Cc1ccncc1)C1COC2(CCN(c3ncc(F)cn3)CC2)C1.O=C(O)C(F)(F)F.O=C(O)C(F)(F)F` (stereo unspecified), the “Percent Effect” value was -12.58%.
`CC(C)(C)c1nnc(CNc2cc(F)ccc2OCC2CCCO2)o1` (stereo unspecified) was tested, and the “Percent Effect” value was 0.05226%.
For `COC(=O)CNC(=O)CC1COc2ccc(C(=O)N(C)C)cc2N1C` (stereo unspecified), the “Percent Effect” value was -21.78%.
In the case of `CCn1cc2c(n1)CN(S(=O)(=O)Cc1ccccc1)CC2COC` (stereo unspecified), the “Percent Effect” value is reported as 10.82%.
In the case of `Cc1cccc(NCC(=O)NC2(C#N)CCCC2)c1C(=O)N1CCCC1`, the “Percent Effect” value is reported as -22.31%.
With `COCCc1noc(-c2ccc(-c3ccc(N)nc3)nc2)n1` the “Percent Effect” value was 3.848%.
`Cc1ccc(C(=O)NC(C)Cn2cccn2)c(=O)[nH]1` (stereo unspecified) was tested, and the “Percent Effect” value was -0.2392%.
`CC(=O)Nc1nc(C2CCN(C(=O)Cc3ccccc3)CC2)cs1` was tested, and the “Percent Effect” value was 87.03%.
`Cc1ccc(C(=O)Nc2ccc(N3CCCC3)cn2)cc1F` was tested, and the “Percent Effect” value was -12.84%.
`CC(C(=O)N1CCCCC1)n1nc(-c2cccs2)cc(N)c1=O` (stereo unspecified) was tested, and the “Percent Effect” value was 96.7%.
With `CC(C)NC(=O)[C@@]12CCO[C@@H]1CCN(Cc1ccco1)C2.O=C(O)C(F)(F)F` the “Percent Effect” value was 113.3%.
In the case of `COc1ccc(Cl)cc1C(=O)N(C)Cc1cc(C)on1`, the “Percent Effect” value is reported as -1.731%.
For `Cc1cc(CN(C)C(=O)c2ccc(Cl)c(S(C)(=O)=O)c2)no1`, the “Percent Effect” value was -0.7928%.
In the case of `CCC(O)CN1CCN(C(=O)c2ccn(-c3cccc(F)c3)n2)CC1` (stereo unspecified), the “Percent Effect” value is reported as -17.79%.
With `CCc1n[nH]c(C2CN(C(=O)c3ccnc(C4CC4)n3)CCO2)n1` (stereo unspecified) the “Percent Effect” value was 101.3%.
`CC[C@H]1CN(S(=O)(=O)c2ccccc2)CC[C@H]1CC(=O)O` was tested, and the “Percent Effect” value was 3.953%.
For `O=S(=O)(Nc1cnc(N2CCCC2)nc1)c1ccc(C(F)(F)F)cc1`, the “Percent Effect” value was 2.34%.
With `COc1ccc(NC(=O)Cn2ccc3c(=O)n(C)ccc32)cc1OC` the “Percent Effect” value was 174.8%.
For `N#Cc1cccc(NC2CC(=O)N(CCc3ccc(F)cc3)C2)n1` (stereo unspecified), the “Percent Effect” value was 1.885%.
With `CNC(=O)C(C)(C)NC(=O)c1cc(COc2ccccc2OC)[nH]n1` the “Percent Effect” value was 6.418%.
`CC(C)c1nc2n(n1)CC(NCc1nnnn1C1CC1)CC2` (stereo unspecified) was tested, and the “Percent Effect” value was 8.252%.
For `CC(=O)N1CCCN(CCCSc2ccccc2Cl)CC1`, the “Percent Effect” value was -4.168%.
For `O=C(Cc1cccnc1)N1CCCC(c2cc(C(F)(F)F)[nH]n2)C1` (stereo unspecified), the “Percent Effect” value was -6.416%.
`Cc1n[nH]c(C2CN(Cc3csc(C4CCCCC4)n3)CCO2)n1` (stereo unspecified) was tested, and the “Percent Effect” value was -9.689%.
`CCOc1ccccc1-c1noc(CN2CC(n3cccn3)C2)n1` was tested, and the “Percent Effect” value was -3.661%.
In the case of `CCCn1c(C)c(CC(=O)N(C)CCOC)c2c1CC(C)(C)CC2=O`, the “Percent Effect” value is reported as -2.271%.
In the case of `CC(C)(CO)CCCNC(=O)NC1(c2cccc(F)c2)CC1`, the “Percent Effect” value is reported as 104.1%.
With `N#Cc1cccnc1NCCC1CCN(CC(F)(F)F)CC1` the “Percent Effect” value was -14.98%.
In the case of `O=C(O)C(F)(F)F.O=C1CC[C@H]2[C@H](CCN2c2ccccn2)N1CC1CCOCC1`, the “Percent Effect” value is reported as -16.88%.
In the case of `CCn1ncc2c1CCCC2NCc1cc(Cl)c(OC)c(OC)c1` (stereo unspecified), the “Percent Effect” value is reported as -1.567%.
With `NC(=O)c1cnn2c1NCC(CNCCCOc1ccccc1F)C2` (stereo unspecified) the “Percent Effect” value was -5.67%.
In the case of `COCCN(Cc1cnn(C)c1)c1nc(C)nc2sccc12`, the “Percent Effect” value is reported as 10.56%.
In the case of `O=C(c1cccnc1N1CCCC1)N1CCOC(c2ccccc2)C1` (stereo unspecified), the “Percent Effect” value is reported as 5.885%.
`NC(=O)C1(c2cnccn2)CCCN1Cc1cc2ccccc2o1` (stereo unspecified) was tested, and the “Percent Effect” value was -3.809%.
For `O=C(CCc1ccc(F)cc1)NS(=O)(=O)c1ccc2c(c1)OCCO2`, the “Percent Effect” value was -1.397%.
For `CC(CNC(=O)Nc1cn[nH]c1)N1CCCC1` (stereo unspecified), the “Percent Effect” value was 127.7%.
For `COc1ncccc1-c1cc(C(=O)NC2CC2)ccn1`, the “Percent Effect” value was 1.183%.
In the case of `COc1ncccc1NC(=O)c1cccc(C)n1`, the “Percent Effect” value is reported as -5.429%.
`O=C(CCc1ccsc1)NCC1CCN(Cc2cccs2)CC1` was tested, and the “Percent Effect” value was -16.57%.
In the case of `Cc1nc(CN[C@H]2CCCN(C(=O)OC(C)(C)C)C2)cs1`, the “Percent Effect” value is reported as 1.8%.
`O=S(=O)(NCC(O)c1ccc(C(F)(F)F)cc1)C1CC1` (stereo unspecified) was tested, and the “Percent Effect” value was -5.07%.
For `CCCn1nc(C)c(CN2CC3(CCOC3)CCC2=O)c1C` (stereo unspecified), the “Percent Effect” value was -15.65%.
For `O=C(NCN1CCc2ccccc2C1)c1cnccn1`, the “Percent Effect” value was -0.1611%.
For `Cc1noc(C)c1CN1CCN(C(=O)Cn2cncn2)CC1`, the “Percent Effect” value was -5.281%.
With `O=C1NCCCCC1Sc1nnc(N2CCCC2)n1C1CC1` (stereo unspecified) the “Percent Effect” value was 5.697%.
In the case of `CCN(CC)C(=O)Nc1ccc(N2CCSCC2)cc1C`, the “Percent Effect” value is reported as -12.7%.
For `CC(=O)NCc1ccc(S(=O)(=O)NC(=O)c2ccc3c(c2)COC3)s1`, the “Percent Effect” value was -2.938%.
For `COc1ccc(NC(=O)Cn2nc(C)ccc2=O)cc1OC`, the “Percent Effect” value was 11.2%.
With `COCCc1noc(-c2cn(Cc3ccccc3C)nn2)n1` the “Percent Effect” value was -12.89%.
For `O=C(CC1CCN(CCN2CCCCC2)CC1)N1CCOCC1`, the “Percent Effect” value was -17.01%.
With `O=C(c1cccnc1)N1CCCC1c1nc(O)cc(-c2ccccn2)n1` (stereo unspecified) the “Percent Effect” value was 120.2%.
In the case of `O=C(O)C(F)(F)F.O=S(=O)(C1CC1)N1CCO[C@@H]2CN(Cc3cccs3)C[C@@H]2C1`, the “Percent Effect” value is reported as 3.839%.
`CCCN1CCCC2(CCN(C(=O)CCCn3cncn3)C2)C1=O` (stereo unspecified) was tested, and the “Percent Effect” value was -10.51%.
